{"source": "PubChem BioAssay", "note": "Where “and” joins values, the source holds several entries; their conditions need not be identical. Equal entries are not always repeated. Calls of active or inactive are those of the source.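 The calls were made as follows, unless noted: active = mean z-score across replicates of 1.96 or higher in either the MELAS or the Rieske mutant cell line; inactive = the rest.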", "data": [{"system": "not listed separately", "experiment": "phospholipid biosynthesis inhibitors in animal cells, primary screen, cell-based, LOPAC library, screen 4 (AID 1347384; call rule not given here)", "conditions": "phospholipid biosynthesis inhibition screen, at 10 µM", "values": [{"smiles": "CNCCC(Oc1ccc(C(F)(F)F)cc1)c1ccccc1", "note": "(centres undefined)", "outcome": "inactive"}, {"smiles": "COc1ccc(/C=C/C(=O)Nc2ccccc2C(=O)O)cc1OC", "outcome": "inactive"}, {"smiles": "CC(C)NCC(O)COc1cccc2ccccc12", "note": "(centres undefined)", "outcome": "inactive"}, {"smiles": "O=[N+]([O-])c1cccc2cn[nH]c12", "outcome": "inactive"}, {"smiles": "CN(C)c1nc(N(C)C)nc(N(C)C)n1", "outcome": "inactive"}, {"smiles": "CC1=C(/C=C/C(C)=C/C=C/C(C)=C\\C(=O)O)C(C)(C)CCC1", "outcome": "inactive"}, {"smiles": "CC(C)NCC(O)COc1ccc(CC(N)=O)cc1", "note": "(centres undefined)", "outcome": "inactive"}, {"smiles": "O=c1ccc2ccc(O)c(O)c2o1", "outcome": "inactive"}]}, {"system": "not listed separately", "experiment": "survival rescue of mitochondrial mutant cells in low glucose, primary screen, MELAS cybrids, Rieske KO mouse fibroblasts, CellTiter-Glo (AID 1508586);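 also: z relative to plate mean and SD of compound and empty wells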", "conditions": "MELAS cybrid survival, CellTiter-Glo 48 h, stronger effect = higher value", "values": [{"smiles": "CNCCC(Oc1ccc(C(F)(F)F)cc1)c1ccccc1", "note": "(centres undefined)", "z-score": "1.26 (inactive) and -0.395 (inactive) and -0.285 (inactive)"}, {"smiles": "COc1ccc(/C=C/C(=O)Nc2ccccc2C(=O)O)cc1OC", "z-score": "0.761 (inactive) and 0.318 (inactive)"}, {"smiles": "COC(=O)[C@H](c1ccccc1Cl)N1CCc2sccc2C1", "z-score": "-0.401 (inactive) and -0.448 (inactive)"}, {"smiles": "CS(=O)(=O)c1ccc(C2=C(c3ccccc3)C(=O)OC2)cc1", "z-score": "-0.068 (inactive) and 0.18 (inactive) and -0.373 (inactive)"}, {"smiles": "CN(C)c1nc(N(C)C)nc(N(C)C)n1", "z-score": "-0.405 (inactive) and 0.759 (inactive) and 0.19 (inactive)"}, {"smiles": "COc1ccc(-c2cc(=O)c3c(OC)c(OC)c(OC)c(OC)c3o2)cc1OC", "z-score": -0.237}, {"smiles": "C[N+]1(C)CCCC(OC(=O)C(O)(c2ccccc2)c2ccccc2)C1", "note": "(centres undefined)", "z-score": "0.378 (inactive)"}, {"smiles": "CC1=C(/C=C/C(C)=C/C=C/C(C)=C\\C(=O)O)C(C)(C)CCC1", "z-score": "-0.17 (inactive)"}, {"smiles": "COc1ccc(C[C@H](N)C(=O)N[C@H]2[C@@H](O)[C@H](n3cnc4c(N(C)C)ncnc43)O[C@@H]2CO)cc1", "z-score": "0.777 (inactive)"}, {"smiles": "CC(C(=O)O)c1ccc(-c2ccccc2)c(F)c1", "note": "(centres undefined)", "z-score": "-0.289 (inactive) and 0.565 (inactive) and 0.434 (inactive)"}, {"smiles": "CC[C@H]1OC(=O)[C@H](C)[C@@H](O[C@H]2C[C@@](C)(OC)[C@@H](O)[C@H](C)O2)[C@H](C)[C@@H](O[C@@H]2O[C@H](C)C[C@H](N(C)C)[C@H]2O)[C@](C)(OC)C[C@@H](C)C(=O)[C@H](C)[C@@H](O)[C@]1(C)O", "z-score": "-0.605 (inactive) and -0.357 (inactive)"}, {"smiles": "C[C@H]1COc2c(N3CCN(C)CC3)c(F)cc3c(=O)c(C(=O)O)cn1c23", "z-score": "-0.0762 (inactive)"}, {"smiles": "CC(C)NCC(O)COc1ccc(CC(N)=O)cc1", "note": "(centres undefined)", "z-score": "-0.4 (inactive)"}, {"smiles": "O=c1ccc2ccc(O)c(O)c2o1", "z-score": "-0.407 (inactive)"}, {"smiles": "Cc1cccc(C)c1NC(=O)C1CCCCN1C", "note": "(centres undefined)", "z-score": "-0.27 (inactive) and -0.937 (inactive)"}, {"smiles": "CCCCC(=O)N(Cc1ccc(-c2ccccc2-c2nn[nH]n2)cc1)[C@H](C(=O)O)C(C)C", "z-score": "0.123 (inactive) and -0.397 (inactive)"}, {"smiles": "Nc1ncnc2c1ncn2[C@@H]1O[C@H](CO)[C@@H](O)[C@@H]1O", "z-score": "-2.73 (inactive) and -2.26 (inactive)"}]}, {"system": "not listed separately", "experiment": "survival rescue of mitochondrial mutant cells in low glucose, primary screen, MELAS cybrids, Rieske KO mouse fibroblasts, CellTiter-Glo (AID 1508586)", "conditions": "Rieske KO mouse fibroblast survival, CellTiter-Glo 72 h", "values": [{"smiles": "CNCCC(Oc1ccc(C(F)(F)F)cc1)c1ccccc1", "note": "(centres undefined)", "z-score": "-2.64 and 0.201 and 0.197"}, {"smiles": "COc1ccc(/C=C/C(=O)Nc2ccccc2C(=O)O)cc1OC", "z-score": "-0.0722 and 0.758"}, {"smiles": "COC(=O)[C@H](c1ccccc1Cl)N1CCc2sccc2C1", "z-score": "-0.332 and -1.48"}, {"smiles": "CS(=O)(=O)c1ccc(C2=C(c3ccccc3)C(=O)OC2)cc1", "z-score": "-0.00526 and -0.204 and -0.438"}, {"smiles": "CN(C)c1nc(N(C)C)nc(N(C)C)n1", "z-score": "0.906 and 0.36 and 0.155"}, {"smiles": "COc1ccc(-c2cc(=O)c3c(OC)c(OC)c(OC)c(OC)c3o2)cc1OC", "z-score": 2.19}, {"smiles": "C[N+]1(C)CCCC(OC(=O)C(O)(c2ccccc2)c2ccccc2)C1", "note": "(centres undefined)", "z-score": 0.26}, {"smiles": "CC1=C(/C=C/C(C)=C/C=C/C(C)=C\\C(=O)O)C(C)(C)CCC1", "z-score": -0.281}, {"smiles": "COc1ccc(C[C@H](N)C(=O)N[C@H]2[C@@H](O)[C@H](n3cnc4c(N(C)C)ncnc43)O[C@@H]2CO)cc1", "z-score": -0.707}, {"smiles": "CC(C(=O)O)c1ccc(-c2ccccc2)c(F)c1", "note": "(centres undefined)", "z-score": "1.18 and -0.0179 and 1.37"}, {"smiles": "CC[C@H]1OC(=O)[C@H](C)[C@@H](O[C@H]2C[C@@](C)(OC)[C@@H](O)[C@H](C)O2)[C@H](C)[C@@H](O[C@@H]2O[C@H](C)C[C@H](N(C)C)[C@H]2O)[C@](C)(OC)C[C@@H](C)C(=O)[C@H](C)[C@@H](O)[C@]1(C)O", "z-score": "-0.647 and -0.657"}, {"smiles": "C[C@H]1COc2c(N3CCN(C)CC3)c(F)cc3c(=O)c(C(=O)O)cn1c23", "z-score": -0.528}, {"smiles": "CC(C)NCC(O)COc1ccc(CC(N)=O)cc1", "note": "(centres undefined)", "z-score": -0.19}, {"smiles": "O=c1ccc2ccc(O)c(O)c2o1", "z-score": 0.783}, {"smiles": "Cc1cccc(C)c1NC(=O)C1CCCCN1C", "note": "(centres undefined)", "z-score": "-0.166 and -1.35"}, {"smiles": "CCCCC(=O)N(Cc1ccc(-c2ccccc2-c2nn[nH]n2)cc1)[C@H](C(=O)O)C(C)C", "z-score": "0.0466 and -1.21"}, {"smiles": "Nc1ncnc2c1ncn2[C@@H]1O[C@H](CO)[C@@H](O)[C@@H]1O", "z-score": "0.559 and 1.92"}]}, {"molecular_target": "NAD(+) hydrolase SARM1 (Homo sapiens) (UniProt Q6SZW1)", "sequence (Q6SZW1 whole entry, looked up)": "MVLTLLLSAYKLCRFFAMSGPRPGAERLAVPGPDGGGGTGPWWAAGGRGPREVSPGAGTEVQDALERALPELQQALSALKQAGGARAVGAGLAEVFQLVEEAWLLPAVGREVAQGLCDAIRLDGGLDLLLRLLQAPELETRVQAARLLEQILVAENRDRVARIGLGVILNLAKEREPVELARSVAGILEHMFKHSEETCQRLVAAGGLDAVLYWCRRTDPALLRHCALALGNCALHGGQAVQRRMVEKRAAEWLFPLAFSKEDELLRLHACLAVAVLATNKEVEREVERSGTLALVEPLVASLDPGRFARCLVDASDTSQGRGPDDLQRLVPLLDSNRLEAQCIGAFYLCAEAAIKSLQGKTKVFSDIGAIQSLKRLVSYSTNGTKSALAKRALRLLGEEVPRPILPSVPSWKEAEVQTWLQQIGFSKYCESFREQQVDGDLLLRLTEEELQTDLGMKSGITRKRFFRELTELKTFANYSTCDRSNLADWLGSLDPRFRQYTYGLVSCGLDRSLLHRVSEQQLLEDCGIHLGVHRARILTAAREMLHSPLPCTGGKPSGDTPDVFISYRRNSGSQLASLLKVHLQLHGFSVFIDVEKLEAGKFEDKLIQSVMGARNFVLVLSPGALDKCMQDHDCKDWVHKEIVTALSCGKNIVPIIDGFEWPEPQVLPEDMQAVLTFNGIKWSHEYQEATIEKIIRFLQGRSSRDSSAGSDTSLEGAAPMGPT", "experiment": "SARM1 TIR NADase inhibitors, cell lysate, NAD-Glo luminescence (AID 1508614;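 active = compound whose remaining NAD level is above about 45 nM, limit read from the data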)", "conditions": "SAM-TIR HEK293T lysate NADase, at 1 µM, stronger effect = higher value", "values": [{"smiles": "CNCCC(Oc1ccc(C(F)(F)F)cc1)c1ccccc1", "note": "(centres undefined)", "remaining NAD": "10 nM (inactive)"}, {"smiles": "COc1ccc(/C=C/C(=O)Nc2ccccc2C(=O)O)cc1OC", "remaining NAD": "10 nM (inactive)"}, {"smiles": "COC(=O)[C@H](c1ccccc1Cl)N1CCc2sccc2C1", "remaining NAD": "10 nM (inactive)"}, {"smiles": "CC(C)NCC(O)COc1cccc2ccccc12", "note": "(centres undefined)", "remaining NAD": "10 nM (inactive)"}, {"smiles": "CS(=O)(=O)c1ccc(C2=C(c3ccccc3)C(=O)OC2)cc1", "remaining NAD": "10 nM (inactive)"}, {"smiles": "CN(C)c1nc(N(C)C)nc(N(C)C)n1", "remaining NAD": "10 nM (inactive)"}, {"smiles": "C[N+]1(C)CCCC(OC(=O)C(O)(c2ccccc2)c2ccccc2)C1", "note": "(centres undefined)", "remaining NAD": "10 nM (inactive)"}, {"smiles": "CC1=C(/C=C/C(C)=C/C=C/C(C)=C\\C(=O)O)C(C)(C)CCC1", "remaining NAD": "10 nM (inactive)"}, {"smiles": "CCc1ccc(CCOc2ccc(CC3SC(=O)NC3=O)cc2)nc1", "note": "(centres undefined)", "remaining NAD": "10 nM (inactive)"}, {"smiles": "COc1ccc(C[C@H](N)C(=O)N[C@H]2[C@@H](O)[C@H](n3cnc4c(N(C)C)ncnc43)O[C@@H]2CO)cc1", "remaining NAD": "10 nM (inactive)"}, {"smiles": "CC(C(=O)O)c1ccc(-c2ccccc2)c(F)c1", "note": "(centres undefined)", "remaining NAD": "10 nM (inactive)"}, {"smiles": "CC[C@H]1OC(=O)[C@H](C)[C@@H](O[C@H]2C[C@@](C)(OC)[C@@H](O)[C@H](C)O2)[C@H](C)[C@@H](O[C@@H]2O[C@H](C)C[C@H](N(C)C)[C@H]2O)[C@](C)(OC)C[C@@H](C)C(=O)[C@H](C)[C@@H](O)[C@]1(C)O", "remaining NAD": "10 nM (inactive)"}, {"smiles": "C[C@H]1COc2c(N3CCN(C)CC3)c(F)cc3c(=O)c(C(=O)O)cn1c23", "remaining NAD": "10 nM (inactive)"}, {"smiles": "CC(C)NCC(O)COc1ccc(CC(N)=O)cc1", "note": "(centres undefined)", "remaining NAD": "10 nM (inactive)"}, {"smiles": "Cc1cccc(C)c1NC(=O)C1CCCCN1C", "note": "(centres undefined)", "remaining NAD": "10 nM (inactive)"}, {"smiles": "CCCCC(=O)N(Cc1ccc(-c2ccccc2-c2nn[nH]n2)cc1)[C@H](C(=O)O)C(C)C", "remaining NAD": "10 nM (inactive)"}, {"smiles": "Nc1ncnc2c1ncn2[C@@H]1O[C@H](CO)[C@@H](O)[C@@H]1O", "remaining NAD": "10 nM (inactive)"}]}]}
